From PubChem BioAssay (EPA / NIEHS)
Several values for one entry are separate records, joined by “and”; a condition that tells them apart may be missing. Equal entries are not always repeated. Results filed as inconclusive are left out. Some structures have more than one record in an assay (separate samples or runs), and their calls can disagree. Activity calls are given as the source filed them. The calls were made as follows: active = hit-call score of the fitted dose curve at least 0.9, where 1 is the maximum; inconclusive = response in the unintended direction; inactive = score below 0.9.

Tests used:
NCBI gene 100848466 = test: NVS_NR_bPR: NovaScreen (NVS) Nuclear Receptor Binding Assay for bovine Progextron Receptor (PR) (AID 2283343);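 as to AC50: actives lower bound radioligand signal below DMSO meaning displacement of the label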
How it was run: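 Bovine uterine membrane preparation; radioligand displacement read by scintillation counting 18 h after dosing. Primary screen single concentration, 25 uM, in duplicate; actives followed up in concentration series. Signal loss versus DMSO baseline.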

[1] = biological target: bovine Estrogen Receptor (ER), ESR1 (gene 407238) (UniProt P49884); test: NVS_NR_bER: NovaScreen (NVS) Nuclear Receptor Binding Assay for bovine Estrogen Receptor (ER) (AID 2283345);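 also: actives lower the bound radioligand count which means they displace the ER ligand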
How it was run: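 Cell-free radioligand binding with bovine uterine membrane extracts, read 18 hours after dosing by scintillation counting. Loss of signal versus DMSO baseline indicates displacement. Primary screen run in duplicate at 25 uM, actives followed in concentration series.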

[2] = biological target: chimpanzee Androgen Receptor (AR), AR (gene 747460) (UniProt O97775); test: NVS_NR_cAR: NovaScreen (NVS) Nuclear Receptor Binding Assay for chimpanzee Androgen Receptor (AR) (AID 2283346);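 also: radioligand displacement from AR measured by scintillation counting in a cell-free assay; a loss of bound radioligand signal versus DMSO counts as binding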
How it was run: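 Radioligand binding to chimpanzee AR expressed in Sf9/Sf21 cells, cell-free, measured 72 h after dosing by lysate-based scintillation counting. Loss of signal vs DMSO; initial duplicate screen at 25 uM, actives retested in concentration series.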

[3] = biological target: Estrogen receptor (Homo sapiens) (UniProt P03372); test: OT_ER_ERaERa_1440: Odyssey Thera (OT) 24-hour HEK293T Protein-Complementation Assay for Estrogen Receptor-alpha/-alpha Homodimer (AID 2283349);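 also: hits raise fluorescence above DMSO for agonists and antagonists alike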
How it was run: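 HEK293T cells stably expressing the human ER alpha ligand-binding domain (aa 310-547) as a homodimer PCA were dosed for 24 hours. Fluorescence intensity was read by laser scanning cytometry, and gain of signal was fitted relative to DMSO vehicle.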

[4] = biological target: Estrogen receptor (Homo sapiens) (UniProt P03372); test: OT_ER_ERaERa_0480: Odyssey Thera (OT) 8-hour HEK293T Protein-Complementation Assay for Estrogen Receptor-alpha/-alpha Homodimer (AID 2283351);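 also: rise in fluorescence from reassembled reporter fragments on ERα LBD homodimer in nucleus or whole cell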
How it was run: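 HEK293T cells stably expressing the human ERα ligand-binding domain (aa 310-547) as a homodimer PCA were dosed with compound for 8 h. Gain of fluorescence intensity versus DMSO vehicle was read by laser scanning cytometry.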

[5] = biological target: rat Mineralocorticoid Receptor (MR), Nr3c2 (gene 25672) (UniProt P22199); test: NVS_NR_rMR: NovaScreen (NVS) Nuclear Receptor Binding Assay for rat Mineralocorticoid Receptor (MR) (AID 2283355)
How it was run: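 Cell-free radioligand binding to mineralocorticoid receptor from adrenalectomized rat brain supernatant, scintillation counting after 24 h. Primary screen in duplicate at 25 uM; actives retested in concentration series. Loss of specific binding versus DMSO.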

[6] = biological target: T1, Estrogen receptor (Homo sapiens) + Estrogen receptor beta (Homo sapiens) (UniProt P03372+Q92731); test: OT_ER_ERaERb_0480: Odyssey Thera (OT) 8-hour HEK293T Protein-Complementation Assay for Estrogen Receptor-alpha/-beta Heterodimer (AID 2283352)
How it was run: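 Human HEK293T cells were treated for 8 hours and receptor heterodimerisation was detected through reconstitution of a fluorescent reporter split between ER-alpha and ER-beta ligand-binding domains. Activity was analysed as gain of signal against DMSO.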

[7] = biological target: T1, Estrogen receptor (Homo sapiens) + Estrogen receptor beta (Homo sapiens); test: OT_ER_ERaERb_1440: Odyssey Thera (OT) 24-hour HEK293T Protein-Complementation Assay for Estrogen Receptor-alpha/-beta Homodimer (AID 2283356);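 also: heteromer of ER alpha and ER beta binding domains; hits raise reporter fluorescence and both agonists and antagonists give an increase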
How it was run: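 24 h exposure; HEK293T PCA cells with ERα/ERβ LBD fragments; signal rise in nuclear or whole-cell fluorescence over vehicle.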

[8] = biological target: Estrogen receptor beta (Homo sapiens) (UniProt Q92731); test: OT_ER_ERbERb_0480: Odyssey Thera (OT) 8-hour HEK293T Protein-Complementation Assay for Estrogen Receptor-beta/-beta Homodimer (AID 2283357);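 also: active means signal gain over DMSO baseline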
How it was run: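 Fluorescence intensity, nuclear for agonists and nuclear plus cytoplasmic for antagonists, was quantified by laser scanning cytometry versus vehicle after 8 h treatment. The cells were HEK293T stably carrying ER beta LBD fragment-complementation partners.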

[9] = biological target: rat Glutamate, MK-801 Agonist Site (GluNMDA_MK801), Grin1 (gene 24408) (UniProt P35439); test: NVS_LGIC_rGluNMDA_MK801_Agonist: NovaScreen (NVS) Ligand-Gated Ion Channel Assay for rat Glutamate, MK-801 Agonist Site (GluNMDA_MK801) (AID 2283340)
How it was run: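 Radioligand binding at MK-801 site in rat forebrain membranes, 1.5 h incubation, filter-based scintillation counting. Initially 25 uM in duplicate; actives then run in concentration-response up to 50 uM, fitted for gain of signal versus DMSO.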

[10] = biological target: human Constitutive Androstane Receptor (CAR), NR1I3 (gene 9970) (UniProt Q14994); test: NVS_NR_hCAR_Antagonist: NovaScreen (NVS) Nuclear Receptor Binding Assay for human Constitutive Androstane Receptor Antagonism (CAR) (AID 2283344)
How it was run: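 Cell-free TR-FRET binding read 1 h after dosing, antagonist mode; loss of signal versus DMSO baseline. Primary screen in duplicate at a single 25 uM; actives retested in concentration series.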

PGR (gene 5241) = PGR (gene 5241) (UniProt P06401); test: NVS_NR_hPR: NovaScreen (NVS) Nuclear Receptor Binding Assay for human Progestron Receptor (PR) (AID 2283360);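 also: active means loss of bound radioligand signal versus DMSO baseline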
How it was run: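 Radioligand competition binding on receptor extracted from T47D cells, read by scintillation counting 18 h after dosing. Loss of signal versus DMSO; primary screen in duplicate at 25 uM, actives followed in concentration series.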

[11] = NVS_IC_rCaBTZCHL: NovaScreen (NVS) Ion Channel Assay for Calcium Channel, Type L, Benzothiazepine Site (CaBTZCHL) (AID 2283337)
How it was run: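 Radioligand binding to the benzothiazepine site of L-type Ca channels in rat cortical membranes (cell-free), 1.5 h after dosing; filter-based scintillation counting. Loss of signal relative to DMSO baseline; primary single-concentration screen at 25 uM, actives then run in concentration series.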

[12] = biological target: Estrogen receptor (Homo sapiens) (UniProt P03372); test: NVS_NR_hER: NovaScreen (NVS) Nuclear Receptor Binding Assay for human Estrogen Receptor (ER) (AID 2283348)
How it was run: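 Radioligand competitive displacement binding to estrogen receptor from MCF7 extract, cell-free; 18 h after dosing, scintillation read-out. Primary screen in duplicate at 25 uM; actives followed up in concentration series; loss of signal vs DMSO.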

[13] = biological target: Androgen Receptor/SRC-1 Co-activator, AR (gene 367) (UniProt P10275); test: OT_AR_ARSRC1_0960: Odyssey Thera (OT) 16-hour HEK293T Protein-Complementation Assay for Androgen Receptor/SRC-1 Co-activator (AID 2283353);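 also: actives raise the signal above DMSO so potency reflects increased AR and SRC-1 complex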
How it was run: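 HEK293T cells stably expressing AR and SRC-1 fused to split Venus YFP fragments via (Gly4Ser)2 linkers were dosed for 16 h. Nuclear/cytoplasmic fluorescence ratio at 488 nm, ≥400 cells per image, fitted for gain of signal versus DMSO.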

[14] = biological target: Small conductance calcium-activated potassium channel protein 1 (Rattus norvegicus) (UniProt P70606); test: NVS_IC_rKCaCh: NovaScreen (NVS) Ion Channel Assay for rat Potassium Channel, Ca2+ Act., VI (KCaCh) (AID 2283336)
How it was run: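 Radioligand binding to rat forebrain membranes, cell-free, read 1 hour after dosing by filter-based scintillation counting. Compounds first run in duplicate at 25 uM, actives then in concentration series; loss of signal vs DMSO indicates displacement.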

[15] = system: guinea pig Histamine Receptor (H2), gene 100729734; test: NVS_GPCR_gH2: NovaScreen (NVS) G Protein-Coupled Receptor Assay for guinea pig Histamine Receptor (H2) (AID 2283342)
How it was run: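 Radioligand displacement on guinea pig striatal membranes, 1 h after dosing, filter-based scintillation counting; loss of signal versus DMSO. Single-point screen at 25 uM in duplicate, then concentration-response up to 50 uM.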

[16] = biological target: Retinoic acid receptor alpha (Homo sapiens) (UniProt P10276); test: NVS_NR_hRAR_Antagonist: NovaScreen (NVS) Nuclear Receptor Binding Assay for human Retinoic Acid Alpha Receptor Antagonism (RAR) (AID 2283358)
How it was run: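 Cell-free TR-FRET binding assay with extracted human RARalpha in antagonist mode, read 2 h after dosing. Loss of signal was fitted relative to DMSO; the primary screen used 25 uM in duplicate, with concentration series on follow-up.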

Measured: AC50

rat Mineralocorticoid Receptor (MR), Nr3c2 (gene 25672), sequence (P22199 whole entry, looked up): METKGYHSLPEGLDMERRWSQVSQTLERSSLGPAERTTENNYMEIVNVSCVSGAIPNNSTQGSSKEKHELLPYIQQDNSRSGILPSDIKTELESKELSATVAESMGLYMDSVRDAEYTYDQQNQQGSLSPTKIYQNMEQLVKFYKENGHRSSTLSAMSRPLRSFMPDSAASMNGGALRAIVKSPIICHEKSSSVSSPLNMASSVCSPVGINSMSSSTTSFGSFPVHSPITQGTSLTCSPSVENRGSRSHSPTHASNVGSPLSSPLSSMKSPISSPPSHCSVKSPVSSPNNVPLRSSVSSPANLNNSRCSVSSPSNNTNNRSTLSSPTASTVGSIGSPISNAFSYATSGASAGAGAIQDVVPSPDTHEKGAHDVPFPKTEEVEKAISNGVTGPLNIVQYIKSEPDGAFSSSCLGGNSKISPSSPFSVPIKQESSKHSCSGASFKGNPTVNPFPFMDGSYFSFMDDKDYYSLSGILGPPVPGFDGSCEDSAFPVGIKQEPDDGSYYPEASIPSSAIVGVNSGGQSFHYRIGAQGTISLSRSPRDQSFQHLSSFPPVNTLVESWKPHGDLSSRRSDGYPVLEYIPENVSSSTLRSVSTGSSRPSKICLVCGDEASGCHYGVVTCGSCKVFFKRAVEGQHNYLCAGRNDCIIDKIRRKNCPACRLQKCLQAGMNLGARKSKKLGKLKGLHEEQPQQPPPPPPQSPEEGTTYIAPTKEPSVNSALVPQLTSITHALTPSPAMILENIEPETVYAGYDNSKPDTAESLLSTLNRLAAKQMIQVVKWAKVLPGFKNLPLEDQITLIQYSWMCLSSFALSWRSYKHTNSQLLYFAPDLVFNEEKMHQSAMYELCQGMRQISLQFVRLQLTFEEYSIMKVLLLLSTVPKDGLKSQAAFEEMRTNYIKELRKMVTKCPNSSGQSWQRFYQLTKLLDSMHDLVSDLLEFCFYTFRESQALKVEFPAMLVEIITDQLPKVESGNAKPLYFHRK
human Constitutive Androstane Receptor (CAR), NR1I3 (gene 9970), sequence (Q14994 whole entry, looked up): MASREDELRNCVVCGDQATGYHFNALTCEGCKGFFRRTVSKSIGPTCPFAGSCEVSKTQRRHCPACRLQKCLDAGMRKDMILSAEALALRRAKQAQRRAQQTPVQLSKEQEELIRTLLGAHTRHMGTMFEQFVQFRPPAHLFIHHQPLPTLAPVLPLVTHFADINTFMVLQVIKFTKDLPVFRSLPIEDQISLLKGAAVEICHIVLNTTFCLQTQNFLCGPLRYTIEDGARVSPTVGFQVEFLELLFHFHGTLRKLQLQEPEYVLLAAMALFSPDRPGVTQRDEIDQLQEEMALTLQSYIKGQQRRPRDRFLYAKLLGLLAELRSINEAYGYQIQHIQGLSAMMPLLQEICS
bovine Estrogen Receptor (ER), ESR1 (gene 407238), sequence (P49884 whole entry, looked up): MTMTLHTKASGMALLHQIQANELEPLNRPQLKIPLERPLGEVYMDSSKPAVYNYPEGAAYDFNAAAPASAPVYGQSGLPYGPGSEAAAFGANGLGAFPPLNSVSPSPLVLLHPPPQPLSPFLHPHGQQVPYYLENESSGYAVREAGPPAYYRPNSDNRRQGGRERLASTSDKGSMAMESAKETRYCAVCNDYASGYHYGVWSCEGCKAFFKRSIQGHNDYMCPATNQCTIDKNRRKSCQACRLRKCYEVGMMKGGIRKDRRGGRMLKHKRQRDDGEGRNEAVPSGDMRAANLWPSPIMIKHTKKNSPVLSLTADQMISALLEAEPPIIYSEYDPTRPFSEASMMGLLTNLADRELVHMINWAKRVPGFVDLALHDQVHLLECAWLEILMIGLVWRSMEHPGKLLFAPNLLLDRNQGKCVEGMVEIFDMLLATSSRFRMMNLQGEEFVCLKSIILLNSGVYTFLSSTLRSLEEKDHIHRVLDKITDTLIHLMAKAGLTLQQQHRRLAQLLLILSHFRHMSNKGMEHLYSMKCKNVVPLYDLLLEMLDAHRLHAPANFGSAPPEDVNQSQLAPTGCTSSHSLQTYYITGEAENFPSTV
PGR (gene 5241), sequence (P06401 whole entry, looked up): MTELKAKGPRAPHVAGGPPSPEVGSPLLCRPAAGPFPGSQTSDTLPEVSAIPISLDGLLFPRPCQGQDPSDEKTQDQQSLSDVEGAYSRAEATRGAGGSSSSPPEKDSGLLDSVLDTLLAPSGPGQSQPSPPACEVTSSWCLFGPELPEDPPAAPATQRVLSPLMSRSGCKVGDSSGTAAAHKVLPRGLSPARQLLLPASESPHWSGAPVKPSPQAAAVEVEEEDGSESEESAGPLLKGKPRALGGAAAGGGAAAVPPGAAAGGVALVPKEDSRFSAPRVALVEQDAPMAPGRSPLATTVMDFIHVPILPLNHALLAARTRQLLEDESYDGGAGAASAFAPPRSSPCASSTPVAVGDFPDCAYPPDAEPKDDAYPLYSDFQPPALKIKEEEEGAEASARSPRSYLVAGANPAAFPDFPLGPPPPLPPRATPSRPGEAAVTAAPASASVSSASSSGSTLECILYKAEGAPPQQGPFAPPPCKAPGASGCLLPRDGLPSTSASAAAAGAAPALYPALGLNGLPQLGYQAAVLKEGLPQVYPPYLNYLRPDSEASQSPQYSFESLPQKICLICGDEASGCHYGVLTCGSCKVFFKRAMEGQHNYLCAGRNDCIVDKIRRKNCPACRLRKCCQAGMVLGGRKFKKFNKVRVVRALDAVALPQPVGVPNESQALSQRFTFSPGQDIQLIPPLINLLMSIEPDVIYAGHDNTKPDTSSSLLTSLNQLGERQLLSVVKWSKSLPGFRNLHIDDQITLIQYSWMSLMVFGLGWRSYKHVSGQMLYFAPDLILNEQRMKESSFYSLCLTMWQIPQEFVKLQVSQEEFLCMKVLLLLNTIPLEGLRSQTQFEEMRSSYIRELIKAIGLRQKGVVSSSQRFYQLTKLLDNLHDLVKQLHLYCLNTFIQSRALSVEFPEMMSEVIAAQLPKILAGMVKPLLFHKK
Androgen Receptor/SRC-1 Co-activator, AR (gene 367), sequence (P10275 whole entry, looked up, the tested form may be a part): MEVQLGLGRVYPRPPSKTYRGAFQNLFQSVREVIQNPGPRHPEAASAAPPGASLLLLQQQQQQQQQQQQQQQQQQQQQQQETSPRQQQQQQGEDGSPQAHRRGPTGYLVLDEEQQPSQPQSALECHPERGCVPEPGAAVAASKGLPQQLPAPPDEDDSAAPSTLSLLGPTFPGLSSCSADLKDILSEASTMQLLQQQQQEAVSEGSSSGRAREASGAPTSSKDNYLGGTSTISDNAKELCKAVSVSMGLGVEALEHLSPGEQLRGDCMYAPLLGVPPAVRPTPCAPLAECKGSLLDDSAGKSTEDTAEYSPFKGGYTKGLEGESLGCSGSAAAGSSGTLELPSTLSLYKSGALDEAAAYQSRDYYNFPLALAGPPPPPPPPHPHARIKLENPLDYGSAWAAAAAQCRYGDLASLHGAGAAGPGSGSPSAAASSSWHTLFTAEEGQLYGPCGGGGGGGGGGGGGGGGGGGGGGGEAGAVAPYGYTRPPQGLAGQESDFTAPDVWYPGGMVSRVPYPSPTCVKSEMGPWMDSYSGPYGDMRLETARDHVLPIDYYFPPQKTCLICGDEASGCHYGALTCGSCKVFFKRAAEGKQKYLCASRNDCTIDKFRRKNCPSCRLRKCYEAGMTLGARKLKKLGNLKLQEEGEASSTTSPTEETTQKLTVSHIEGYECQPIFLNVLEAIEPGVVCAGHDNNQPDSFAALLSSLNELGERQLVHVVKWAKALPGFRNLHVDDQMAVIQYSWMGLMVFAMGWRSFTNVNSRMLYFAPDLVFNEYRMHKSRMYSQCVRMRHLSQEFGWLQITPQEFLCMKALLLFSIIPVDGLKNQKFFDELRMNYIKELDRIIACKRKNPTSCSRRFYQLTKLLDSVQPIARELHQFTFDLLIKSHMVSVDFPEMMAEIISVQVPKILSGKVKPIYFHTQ
chimpanzee Androgen Receptor (AR), AR (gene 747460), sequence (O97775 whole entry, looked up): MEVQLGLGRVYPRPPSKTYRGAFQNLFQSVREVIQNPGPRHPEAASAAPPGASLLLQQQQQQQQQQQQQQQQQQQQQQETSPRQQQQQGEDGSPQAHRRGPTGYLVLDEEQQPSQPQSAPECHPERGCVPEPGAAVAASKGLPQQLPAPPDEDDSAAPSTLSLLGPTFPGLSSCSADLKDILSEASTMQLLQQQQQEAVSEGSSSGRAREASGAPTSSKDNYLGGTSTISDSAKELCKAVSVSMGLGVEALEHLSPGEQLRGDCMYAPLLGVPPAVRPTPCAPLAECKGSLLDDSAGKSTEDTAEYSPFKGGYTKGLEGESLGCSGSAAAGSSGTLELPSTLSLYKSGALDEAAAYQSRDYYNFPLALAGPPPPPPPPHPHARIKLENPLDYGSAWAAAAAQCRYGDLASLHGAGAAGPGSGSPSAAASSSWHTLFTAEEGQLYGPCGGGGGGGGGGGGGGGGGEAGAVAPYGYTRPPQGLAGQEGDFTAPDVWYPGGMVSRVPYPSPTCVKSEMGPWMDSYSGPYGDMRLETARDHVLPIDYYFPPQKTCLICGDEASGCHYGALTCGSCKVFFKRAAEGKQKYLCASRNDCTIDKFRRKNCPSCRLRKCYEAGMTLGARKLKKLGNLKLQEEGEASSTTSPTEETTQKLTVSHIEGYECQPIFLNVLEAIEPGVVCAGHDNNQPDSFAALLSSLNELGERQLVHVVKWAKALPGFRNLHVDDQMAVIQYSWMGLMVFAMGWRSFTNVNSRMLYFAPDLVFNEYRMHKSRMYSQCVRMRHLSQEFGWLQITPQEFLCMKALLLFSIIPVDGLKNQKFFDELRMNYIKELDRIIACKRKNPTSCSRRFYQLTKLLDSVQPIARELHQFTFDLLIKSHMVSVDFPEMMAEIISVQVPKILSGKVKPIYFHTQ

C#C[C@]1(O)CC[C@H]2[C@@H]3CCC4=CC(=O)CC[C@@H]4[C@H]3CC[C@@]21CC
active: NCBI gene 100848466 4.53 nM | [1] 6.85 µM | [2] 2.29 nM and 5.63 nM | [3] 50.7 µM | [5] 0.0945 µM
inactive: [1] | [3] | [4]

CC(C)CCCCCCc1ccc(O)cc1
active: [1] 16.7 µM [middle of 4 runs] | [3] 2.42 µM | [6] 1.36 µM and 1.78 µM and 1.89 µM | [7] 2.25 µM and 2.44 µM | [8] 836 nM and 1.48 µM and 1.04 µM
inactive: NCBI gene 100848466

S=C(S)NCCNC(=S)S.[Mn+2].[S-]C([S-])=NCCN=C([S-])[S-].[Zn+2]
active: [9] 17.3 µM and 25 µM | [2] 12.5 µM
inactive: [5]

CCCCC(CC)CN1C(=O)C2C3C=CC(C3)C2C1=O (stereo not drawn)
inactive: NCBI gene 100848466 | [1] | [3] | [4] | [6] | [7] | [8] | PGR (gene 5241)
active: [10] 12.3 µM

CC(C)(c1ccc(O)cc1)c1ccc(O)cc1
inactive: [11] | [1] | [12] | [3] | [4] | [13] | [5] | PGR (gene 5241)
active: NCBI gene 100848466 10.3 µM and 19.7 µM and 14.7 µM | [10] 90.5 nM and 367 nM | [2] 16.5 µM and 17.8 µM and 25.4 µM | [13] 63.3 µM and 51 µM and 64.6 µM | [5] 12.1 µM | PGR (gene 5241) 11.2 µM and 8.49 µM

C[C@]12CC[C@@H]3c4ccc(O)cc4C[C@@H](CCCCCCCCCS(=O)CCCC(F)(F)C(F)(F)F)[C@H]3[C@@H]1CC[C@@H]2O (stereo partly drawn)
active: [11] 1.45 µM | [2] 15.5 µM
inactive: [14] | [15] | NCBI gene 100848466 | [1] | [2] | [13]

O=C(O)C1(C(=O)Nc2ccc(Cl)cc2Cl)CC1
inactive: [3] | [6] | [13] | [7] | [8] | [16] | PGR (gene 5241)
active: [10] 9.08 µM

N[C@@H](Cc1cc(I)c(Oc2ccc(O)c(I)c2)c(I)c1)C(=O)O
active: [10] 20 µM | [12] 7.8 µM and 8.49 µM and 6.72 µM
inactive: [1] | [2] | [12] | [3] | [4]

CCCN(CCC)C(=O)SCC
inactive: NCBI gene 100848466 | [10] | [3] | [4] | [6] | [13] | [5] | [7] | [8] | PGR (gene 5241)
